Assay outcomes from PubChem.
An excerpt weighted towards active compounds, which were near 6.7% of everything screened.
T cruzi growth-1 – T. cruzi intracellular proliferation inhibitors, primary screen, cell-based, beta-gal Tulahuen parasites, NIH3T3 host, luminescence | T. cruzi beta-gal in NIH3T3, GalScreen luminescence, 90 h | actives 5.9% (n = 77,000) | inhibition, % at 8.34 µM;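 active = mean inhibition above about 93%, with at least 55% of replicates each passing it, limit read from the data, passing the limit was not always enough; inconclusive = only one of those two conditions holds; inactive = neither condition holds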
C diff HTS – C. difficile growth inhibitors, primary screen, HTS. Clostridium difficile clinical isolate growth, OD600, 24 h; stronger effect = lower value. AID 1259249, 2017. growth activity, negative = inhibition, % at 16 µg/mL (by protocol). actives 0.25% (n = 86,000);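 active = mean growth activity at or below -80% and every replicate also at or below -80%; inconclusive = mean at or below -80% but some replicate above -80%; inactive = mean growth activity above -80%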;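 also: 0% = DMSO wells and -100% = levofloxacin 16 µg/mL wells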
Pf Dd2 growth – P. falciparum Dd2 growth inhibitors, primary screen, SYBR Green fluorescence, single dose replicates. AID 1159554, 2015. activity change, % at 10 µM. 72 h; stronger effect = lower value. actives 2.3% (n = 94,000); in the data active = activity change below about -80%; inconclusive = no clear call, values can overlap the other calls
T cruzi growth-2 – T. cruzi intracellular proliferation inhibitors, confirmation, cell-based, NIH3T3 host, beta-gal parasite, luminescence, cherry-pick; shares compounds with T cruzi growth-1; actives 72% (n = 5,600); AID 651739, 2012; T. cruzi beta-gal in NIH3T3, GalScreen luminescence, 90 h; inhibition, % at 8.35 µM;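 active = mean replicate inhibition above about 95% and at least 55% of replicates individually reaching it, limit read from the data; inconclusive = only one of the two criteria is met; inactive = neither criterion is met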
T cruzi growth-3 – inhibitors of intracellular T. cruzi replication, confirmation, NIH3T3 host cells, beta-gal parasites, cherry-pick, set 2; shares compounds with T cruzi growth-1; T. cruzi beta-gal in NIH3T3, GalScreen luminescence, 90 h; AID 651740, 2012; inhibition, % at 2.09 µM; actives 21% (n = 5,600);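 active = mean inhibition above about 95%, with at least 55% of replicates also reaching it, limit read from the data; inconclusive = meets just one of the two conditions; inactive = meets neither condition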;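 also: plate controls were neutral control median for no effect and positive control median for full effect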
NIH3T3 tox – cytotoxicity in mouse NIH/3T3 fibroblasts, confirmation, cytotoxicity control for T. cruzi proliferation inhibitor project, cell-based, cherry-pick, single point; shares compounds with T cruzi growth-1; NIH/3T3 viability, CellTiter-Glo ATP luminescence, 90 h; cytotoxicity (signal decrease), % at 8.35 µM; actives 14% (n = 5,600); AID 651742, 2012;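 active = mean signal decrease across replicates above about 35% based on untreated-well scatter, with enough replicates individually passing, limit read from the data; inconclusive = no rule stated though some were filed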;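 also: 0% = median of neutral control wells and 100% = median of positive control wells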
3T3 cytotox 2 – NIH/3T3 fibroblast cytotoxicity, confirmation, cytotoxicity control, cell-based, cherry-pick, single point, set 2. shares compounds with T cruzi growth-1. NIH/3T3 viability, CellTiter-Glo ATP luminescence, 90 h. inhibition, % at 24.9 µM. actives 56% (n = 5,600). AID 651744, 2012;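 active = mean loss of cell viability signal at or above a set limit, and enough replicates individually reaching it; inconclusive = meets only the mean limit or only the replicate share; inactive = meets neither condition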;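 also: 0% = median of neutral control wells and 100% = median of positive control wells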
Numbers without * were called inactive; ? = inconclusive; / = not tested or not shown.

SMILES | T cruzi growth-1 | C diff HTS | Pf Dd2 growth | T cruzi growth-2 | T cruzi growth-3 | NIH3T3 tox | 3T3 cytotox 2
C[C@@H]1CCCCO[C@H](CN(C)C(=O)NC2CCCCC2)[C@@H](C)CN([C@H](C)CO)C(=O)c2cc(NC(=O)c3ccncc3)ccc2O1 | 14.5 | 2.4 | 39.0 | / | / | / | /
O=C(Nc1ccc2c(c1)OCO2)N[C@@H]1CC[C@H](CCNC(=O)C2CCC2)O[C@@H]1CO | / | 2.3 | -7.1 | / | / | / | /
COc1ccc(NC(=O)N2C[C@@H](O)COC[C@H]3O[C@H](CC(=O)N4CCN(C)CC4)CC[C@@H]32)cc1 | 7.6 | / | -1.0 | / | / | / | /
CCS(=O)(=O)N1CCCCN2[C@H](C1)[C@H](c1ccc(-c3ccccc3)cc1)[C@@H]2CO | 20.1 | -2.6 | 2.8 | / | / | / | /
C[C@@H]1CCCCO[C@@H](CN(C)CC2CC2)[C@H](C)CN([C@@H](C)CO)C(=O)c2cc(NC(=O)c3ccccc3)ccc2O1 | / | -8.7 | -6.1 | / | / | / | /
COc1ccc(S(=O)(=O)N(C)C[C@@H]2Oc3ccc(NS(=O)(=O)c4ccc(C)cc4)cc3CC(=O)N([C@H](C)CO)C[C@@H]2C)cc1 | -7.7 | 9.7 | -69.4 | / | / | / | /
CCC(=O)N[C@@H]1CC[C@H](CC(=O)NCc2ccccc2OC)O[C@@H]1CO | -39.4 | 4.7 | 11.9 | / | / | / | /
COc1ccccc1-c1cnc2c(c1)C(=O)N([C@@H](C)CO)C[C@@H](C)[C@@H](CN(C)C(C)=O)O2 | 11.5 | -2.2 | 47.5 | / | / | / | /
COc1ccc2c3c([nH]c2c1)[C@H](CO)N(Cc1cc(F)ccc1F)CC31CN(C(=O)CN(C)C)C1 | / | -2.8 | ? | / | / | / | /
CO[C@H](CN(C)S(=O)(=O)c1cccc(Cl)c1)[C@@H](C)CN([C@H](C)CO)S(=O)(=O)c1cccc(Cl)c1 | 118.0* | / | -14.6 | 42.9 | 9.0 | 22.7 | 69.4*
CC(C)C#Cc1ccc([C@@H]2[C@@H](CO)N3CCCCN(C(=O)NC(C)C)C[C@H]23)cc1 | 91.6 | -12.9 | 18.7 | / | / | / | /
Cc1cccc(-c2ccc([C@H]3[C@@H](CO)N4CCCCN(C(=O)c5ccncc5)C[C@@H]34)cc2)c1 | 79.2 | 3.7 | 17.7 | / | / | / | /
COc1ccc(CN(C)C[C@@H]2Oc3c(NC(=O)c4ccncc4)cccc3C(=O)N([C@@H](C)CO)C[C@H]2C)cc1 | 105.3* | -1.3 | -0.4 | 85.6 | 79.5 | 22.5 | 26.2*
COc1ccccc1-c1ccc([C@@H]2[C@H](CO)N3CCCCN(C(=O)NC4CCCC4)C[C@@H]23)cc1 | 54.0 | 23.4 | 13.3 | / | / | / | /
C[C@@H]1CN([C@@H](C)CO)S(=O)(=O)c2ccc(-c3ccccc3)cc2O[C@H]1CN(C)C | / | -0.5 | -1.2 | / | / | / | /
COc1cccc(C#Cc2cnc3c(c2)C(=O)N([C@@H](C)CO)C[C@@H](C)[C@@H](CN(C)C(=O)C2CCCCC2)O3)c1 | 57.0 | 2.6 | 0.0 | / | / | / | /
C[C@@H]1CN([C@H](C)CO)S(=O)(=O)c2ccc(-c3ccccc3)cc2O[C@H]1CN(C)C(=O)C1CC1 | 115.8 | -10.5 | -1.9 | / | / | / | /
CN1c2ccc(-c3ccc(F)cc3)cc2[C@H]2[C@H](CCN2S(=O)(=O)c2cccc(F)c2)[C@@H]1CO | 35.1 | 4.5 | 3.2 | / | / | / | /
COc1ccc(S(=O)(=O)N(C)C[C@@H]2OCCCC[C@H](C)Oc3ccc(NS(=O)(=O)c4ccc(F)cc4)cc3C(=O)N([C@@H](C)CO)C[C@H]2C)cc1 | 105.4* | 5.1 | -44.1 | 108.6* | 39.7 | -15.3 | 4.9
COc1ccc(S(=O)(=O)N(C)C[C@H]2OCCCC[C@@H](C)Oc3ccc(NS(=O)(=O)c4ccccc4)cc3C(=O)N([C@@H](C)CO)C[C@H]2C)cc1 | 107.5* | -8.8 | / | ? | 43.3 | -6.5 | 3.3
C[C@@H]1CN([C@@H](C)CO)S(=O)(=O)c2ccc(C3=CCCCC3)cc2O[C@H]1CN(C)Cc1ccncc1 | 114.0* | -2.2 | -61.7 | 95.2* | 106.8* | 45.7* | 94.5*
CCc1csc(N2[C@H](CO)[C@@H](c3ccc(-c4ccc(F)cc4)cc3)[C@@H]2C#N)n1 | 103.1* | 8.0 | 2.4 | 102.2* | 52.9 | 18.2 | 102.8*
C[C@H](CO)N1C[C@H](C)[C@@H](CN(C)Cc2ccc(C(F)(F)F)cc2)Oc2ccc(NC(=O)CCCCCC(=O)Nc3ccccc3N)cc2C1=O | / | -6.2 | -55.9 | / | / | / | /
CC(C)C#Cc1cnc2c(c1)C(=O)N([C@@H](C)CO)C[C@H](C)[C@@H](CN(C)Cc1ccc3c(c1)OCO3)O2 | 17.0 | 1.7 | -18.6 | / | / | / | /
Cc1ccc(S(=O)(=O)Nc2ccc3c(c2)C(=O)N([C@H](C)CO)C[C@H](C)[C@H](CN(C)S(=O)(=O)c2ccc(C)cc2)OCCCC[C@H](C)O3)cc1 | ? | / | -33.2 | 104.9* | 106.5* | -10.8 | -11.1
SMILES | T cruzi growth-1 | C diff HTS | Pf Dd2 growth | T cruzi growth-2 | T cruzi growth-3 | NIH3T3 tox | 3T3 cytotox 2
O=C(N[C@@H]1CC[C@@H](CCNS(=O)(=O)c2ccc(F)cc2)O[C@H]1CO)c1cnccn1 | -44.8 | -3.6 | 22.1 | / | / | / | /
COc1cccc(S(=O)(=O)N2CCCCN3[C@H](CO)[C@H](c4ccc(C#CC(C)C)cc4)[C@@H]3C2)c1 | 87.7 | -1.1 | -10.6 | / | / | / | /
COc1cccc(CNC(=O)c2cc3c(c(-c4cccc(-c5ccncc5)c4)n2)[C@H](CCO)N([S@@](=O)C(C)(C)C)C3)c1 | 99.7* | / | -77.8 | 110.0* | 92.7 | -12.2 | 52.1*
CO[C@H](CN(C)C(=O)Nc1ccc(C(F)(F)F)cc1)[C@@H](C)CN(Cc1ccccc1Cl)[C@H](C)CO | 97.7* | / | -44.9 | 103.4* | 68.8 | 45.1* | 103.1*
C[C@@H]1CN([C@@H](C)CO)S(=O)(=O)c2ccc(Br)cc2O[C@H]1CN(C)Cc1ccccc1 | 99.4* | 24.6 | -14.6 | 92.0 | 84.8 | 31.8 | 104.5*
COc1ccccc1C#Cc1ccc([C@H]2[C@H](C#N)N(C(=O)C3CC3)[C@H]2CO)cc1 | 94.8 | 5.3 | -36.8 | / | / | / | /
Cc1ccc(S(=O)(=O)Nc2ccc3c(c2)C(=O)N([C@@H](C)CO)C[C@H](C)[C@@H](CN(C)C(=O)Nc2ccc4c(c2)OCO4)OCCCC[C@H](C)O3)cc1 | / | 0.7 | -78.6 | / | / | / | /
C[C@@H]1CCCCO[C@H](CN(C)Cc2ccc(C(F)(F)F)cc2)[C@@H](C)CN([C@H](C)CO)C(=O)c2cc(NC(=O)CCC(F)(F)F)ccc2O1 | -51.7 | -0.5 | -38.3 | / | / | / | /
C[C@@H]1CCCCO[C@@H](CN(C)CC2CC2)[C@@H](C)CN([C@H](C)CO)C(=O)c2cc(NC(=O)Nc3ccc(C(F)(F)F)cc3)ccc2O1 | 98.0* | 0.0 | -53.6 | 98.6* | 107.3* | 32.0 | 100.6*
